Results reported in PubChem BioAssay (NCATS).
“And” between values parts separate entries of the source, which are not always exact repeats. Equal values may be shown once. Inconclusive results are not listed. The source made the active and inactive calls. Unless noted, the call rests on the fitted dose curve; in most records, active means well fitted curve in the direction sought with a large enough effect; inconclusive means small, poorly fitted or top-dose-only effect, or another doubt; inactive means no such curve, though single readings can be large; an effect the other way counts as inactive or inconclusive.

What was measured:
[1] = molecular target: Cytochrome P450 1A2 (Homo sapiens) (UniProt P05177); test: p450-cyp1a2 (AID 410; calls by dose curve;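 further: -100% = full effect of reference inhibitor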)
Cytochrome P450 1A2 (Homo sapiens), sequence (P05177 whole entry, looked up): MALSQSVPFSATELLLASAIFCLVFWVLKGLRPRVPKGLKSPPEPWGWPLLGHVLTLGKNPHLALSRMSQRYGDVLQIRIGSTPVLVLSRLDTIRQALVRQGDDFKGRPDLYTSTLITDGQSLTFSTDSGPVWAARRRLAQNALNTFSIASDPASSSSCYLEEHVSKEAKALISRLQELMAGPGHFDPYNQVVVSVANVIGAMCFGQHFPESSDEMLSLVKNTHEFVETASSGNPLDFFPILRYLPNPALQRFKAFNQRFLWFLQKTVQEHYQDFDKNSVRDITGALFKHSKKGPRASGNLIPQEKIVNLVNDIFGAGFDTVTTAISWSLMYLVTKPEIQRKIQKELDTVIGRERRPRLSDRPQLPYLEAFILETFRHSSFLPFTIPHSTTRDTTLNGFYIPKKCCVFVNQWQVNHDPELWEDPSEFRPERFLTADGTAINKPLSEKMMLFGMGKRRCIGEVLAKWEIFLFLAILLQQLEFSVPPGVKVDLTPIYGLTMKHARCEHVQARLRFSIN
Procedure, shortened: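 Human CYP1A2 (20nM) demethylated Luciferin-ME at its Km (100uM) in 100mM KPO4. After 10 min compound preincubation, NADPH regeneration ran the reaction 60 min at room temperature. Luciferin was read by luminescence, normalized to 57 uM furafylline.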

[2] = molecular target: Mitogen-activated protein kinase 10 (Mus musculus) (UniProt Q61831); test: JNK3 AlphaScreen Assay (AID 530; active means well fitted curve in either direction with a large enough effect, not every such curve was filed as active;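 further: kinase came from lysate of stimulated human HepG2 cells; signal reports phosphorylation of biotinylated GST-cJun 1-79 at Ser73 with 10 µM ATP; on the % scale 0 is the no-effect control and ±100 the full control effect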)
Procedure, shortened: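 qHTS format: compounds tested as titrations against IL-1beta/TNF-alpha-activated HepG2 lysate JNK3 with biotin-GST-cJun substrate and 10 uM ATP at room temperature. Loss of anti-phospho-cJun AlphaScreen signal indicates inhibition.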

[3] = AP1 Signaling Pathway (AID 357; active means well fitted curve in either direction with a large enough effect, not every such curve was filed as active;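 further: ME-180 reporter cells stimulated with EGF at its EC50 level; on the % scale 0 is the no-effect control and ±100 the full control effect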); conditions: ME-180 AP-1-bla reporter, EGF-induced, beta-lactamase ratio, 5 h; at 17.2 µM (top of the series)
Procedure, shortened: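 A ratiometric CCF4 readout (405 nm excitation; 460 and 530 nm emission) quantified AP-1-driven beta-lactamase in ME-180 cells after 5 h with compound and EC50 EGF; AC50 values were derived for activators and inhibitors.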

[4] = molecular target: Glucocorticoid receptor (Homo sapiens) (UniProt P04150); test: GR-GFP Redistribution (AID 450;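 active means compounds whose dose series gives a full or clear partial fitted curve of increased nuclear translocation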; further: potency means the concentration at half of the fitted maximal effect); conditions: U2OS GR-GFP nuclear translocation, laser cytometry, 2 h
Glucocorticoid receptor (Homo sapiens), sequence (P04150 whole entry, looked up, the tested form may be a part): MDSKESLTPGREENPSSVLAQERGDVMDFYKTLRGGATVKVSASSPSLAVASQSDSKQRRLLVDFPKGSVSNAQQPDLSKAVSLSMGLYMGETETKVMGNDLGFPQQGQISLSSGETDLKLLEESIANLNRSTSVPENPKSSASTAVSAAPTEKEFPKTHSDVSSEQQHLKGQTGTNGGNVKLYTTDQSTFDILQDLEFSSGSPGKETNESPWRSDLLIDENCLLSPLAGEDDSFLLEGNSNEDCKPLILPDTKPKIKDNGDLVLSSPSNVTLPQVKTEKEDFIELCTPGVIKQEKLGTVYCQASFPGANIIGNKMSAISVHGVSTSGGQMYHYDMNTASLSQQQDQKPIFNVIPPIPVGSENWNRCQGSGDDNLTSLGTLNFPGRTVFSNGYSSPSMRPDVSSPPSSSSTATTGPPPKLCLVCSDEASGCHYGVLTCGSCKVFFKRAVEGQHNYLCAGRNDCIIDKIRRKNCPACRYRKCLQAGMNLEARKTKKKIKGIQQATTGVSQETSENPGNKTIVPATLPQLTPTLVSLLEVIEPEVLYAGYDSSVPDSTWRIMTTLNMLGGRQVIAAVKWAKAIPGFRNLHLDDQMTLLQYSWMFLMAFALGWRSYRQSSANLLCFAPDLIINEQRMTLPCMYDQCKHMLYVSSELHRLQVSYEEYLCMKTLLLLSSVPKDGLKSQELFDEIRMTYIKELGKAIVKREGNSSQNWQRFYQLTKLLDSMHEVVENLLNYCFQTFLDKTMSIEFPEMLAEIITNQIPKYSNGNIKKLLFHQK

[5] = molecular target: Glucocorticoid receptor (Homo sapiens) (UniProt P04150); test: GR-EFC Redistribution (AID 451; calls by dose curve; further: potency means the concentration at half of the fitted maximal effect); conditions: CHO-K1 GR-EFC translocation, beta-gal luminescence, 2 h
Procedure, shortened: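 CHO-K1 cells expressing nuclear EA and GR-ED fragments of b-gal; compounds titrated up to 46 uM final, 2 h at 37 C. GR nuclear translocation read as complemented b-gal luminescence after 1 h RT detection.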

[6] = molecular target: 3',5'-cyclic-AMP phosphodiesterase 4B (Homo sapiens) (UniProt Q07343); test: qHTS Assay for Inhibitors of PDE-IV (AID 607; active means well fitted activation curve with a large enough effect in the main read-out, with a control signal flat, not every such curve was filed as active; further: % of control where 0% means no effect)
3',5'-cyclic-AMP phosphodiesterase 4B (Homo sapiens), sequence (Q07343 whole entry, looked up): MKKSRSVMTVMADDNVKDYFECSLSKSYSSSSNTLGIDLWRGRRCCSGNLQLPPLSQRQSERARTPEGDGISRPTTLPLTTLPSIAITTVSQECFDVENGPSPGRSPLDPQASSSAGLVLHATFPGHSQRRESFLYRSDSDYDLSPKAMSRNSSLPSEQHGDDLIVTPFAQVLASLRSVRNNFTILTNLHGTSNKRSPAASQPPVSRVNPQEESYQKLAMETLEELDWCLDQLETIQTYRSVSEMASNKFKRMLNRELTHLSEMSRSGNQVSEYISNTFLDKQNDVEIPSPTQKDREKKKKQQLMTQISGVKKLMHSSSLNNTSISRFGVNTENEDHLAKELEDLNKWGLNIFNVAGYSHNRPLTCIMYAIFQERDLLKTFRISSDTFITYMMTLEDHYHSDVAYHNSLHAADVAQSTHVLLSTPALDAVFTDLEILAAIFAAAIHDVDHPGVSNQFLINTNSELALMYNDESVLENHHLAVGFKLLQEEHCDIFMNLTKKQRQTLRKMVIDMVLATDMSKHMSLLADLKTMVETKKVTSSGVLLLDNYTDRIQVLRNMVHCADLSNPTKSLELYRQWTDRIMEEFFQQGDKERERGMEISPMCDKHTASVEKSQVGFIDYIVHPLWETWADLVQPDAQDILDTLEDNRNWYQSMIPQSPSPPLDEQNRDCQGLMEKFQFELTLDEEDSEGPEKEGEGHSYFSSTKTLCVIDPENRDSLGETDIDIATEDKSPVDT
Procedure, shortened: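 Live HEK293 cells with a modified cyclic nucleotide-gated (CNG) channel report intracellular cAMP via membrane-potential dye fluorescence (ex 535/em 590 nm). Endogenous PDE-IV was targeted. Compounds were tested at up to 22.9 uM final; RO 20-1724 100 uM served as control.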

[7] = Cell Viability - BJ (AID 421; calls by dose curve;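 further: potency means the concentration at half of the fitted maximal effect; cells exposed to compound for 40 hours at 37 °C before readout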); conditions: BJ fibroblast viability, qHTS
Procedure, shortened: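 Quantitative HTS: ATP depletion in BJ cells after 40 hr compound exposure in complete culture medium, detected with CellTiter-Glo; AC50 from standard Hill fits.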

[8] = Cell Viability - Jurkat (AID 426;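 active means dose-dependent loss of cell ATP signal giving a full or clear fitted curve, ranked by lower potency value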; further: potency means the concentration at half of the fitted maximal effect); conditions: qHTS
Procedure, shortened: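 Jurkat (clone E6-1, human T-cell leukemia) cells, 5000/well in complete medium, were exposed to compound for 40 hr at 37 °C. Viability was read as intracellular ATP by CellTiter-Glo luminescence; AC50 came from Hill fits of concentration-response data.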

[9] = Cell Viability - Hek293 (AID 427;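 active means compounds whose dose-response curve shows a full or clear partial loss of cell viability, called from curve shape rather than a numeric limit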;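 further: potency means the concentration at half of the fitted maximal effect; cells exposed to compound for 40 hours at 37 °C before reading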); conditions: qHTS
Procedure, shortened: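 AC50 values derive from Hill-modelled concentration-response of ATP-based luminescence, normalized between DMSO-only and 100 uM tamoxifen controls. Cells were exposed in complete culture medium for 40 hr at 37 °C before detection.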

[10] = Cell Viability - HepG2 (AID 433; calls by dose curve;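 further: potency means the concentration at half of the fitted maximal effect; potency for ATP loss meaning cytotoxicity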); conditions: qHTS
Procedure, shortened: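 Cytotoxicity read as ATP loss (CellTiter-Glo luminescence) after 40 hr compound exposure of HepG2, 1500 cells/well, 37 °C. AC50 by Hill equation; 0% set by DMSO, 100% inhibition by 100 uM tamoxifen.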

[11] = Cell Viability - N2a (AID 540); conditions: N2a mouse neuroblastoma cell viability; activity change, negative = cytotoxicity: at 92.2 µM (top of the series);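 further: plate controls were DMSO alone for no effect and tamoxifen control for full effect; nearly all actives have a fitted effect of over 45% in size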
Procedure, shortened: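 Mouse neuroblastoma N2a cells (1500/well) were preincubated 5 hr at 37 °C, then exposed to compounds for 40 hr at 37 °C in complete medium. Viability was read as intracellular ATP by CellTiter-Glo luminescence; AC50 from Hill fits.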

[12] = Cell Viability - NIH 3T3 (AID 541); conditions: NIH 3T3 cell viability, qHTS; activity change, negative = cytotoxicity: at 92.2 µM (top of the series); further: nearly all actives have a fitted effect of over 25% in size; further: potency means the concentration at half of the fitted maximal effect;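 on activity change, negative = cytotoxicity: plate controls were DMSO alone for no effect and tamoxifen positive control for full effect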
Procedure, shortened: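 NIH 3T3 mouse embryo fibroblasts (1000 cells/well) were plated in complete medium and treated with compound for 40 hr at 37 °C. Viability was read as intracellular ATP by CellTiter-Glo luminescence; AC50 values came from Hill-equation fits of concentration-response data.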

[13] = Cell Viability - HUV-EC-C (AID 542); further: on the % scale 0 is the no-effect control and ±100 the full control effect; nearly all actives have a fitted effect of over 35% in size
Procedure, shortened: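 HUV-EC-C normal human vascular endothelial cells, 1000 cells/well, pre-incubated 5 hr at 37 °C, then exposed to compounds for 40 hr at 37 °C in complete medium. Viability measured as intracellular ATP by CellTiter-Glo luminescence; AC50 from Hill fits.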

[14] = Cell Viability - H-4-II-E (AID 543); further: on the % scale 0 is the no-effect control and ±100 the full control effect; nearly all actives have a fitted effect of over 35% in size
Procedure, shortened: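 Rat hepatoma H-4-II-E cells (1500/well) were plated, incubated 5 hr at 37 °C, then exposed to compounds for 40 hr at 37 °C. Cellular ATP was read by CellTiter-Glo luminescence; AC50 came from Hill-equation fits of concentration-response data.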

[15] = Cell Viability - SH-SY5Y (AID 544); further: nearly all actives have a fitted effect of over 55% in size; further: potency means the concentration at half of the fitted maximal effect
Procedure, shortened: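 Human neuroblastoma SH-SY5Y cells (1500/well) in complete medium were exposed to compounds for 40 hr at 37 °C; intracellular ATP was then quantified by CellTiter-Glo luminescence after 20 min at room temperature. AC50 came from Hill-equation concentration-response fits.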

[16] = Cell Viability - Renal Proximal Tubule (AID 545);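 further: 0% = DMSO only and -100% = 100 µM tamoxifen; nearly all actives have a fitted effect of over 40% in size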
Procedure, shortened: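 Viability taken as intracellular ATP (CellTiter-Glo luminescence) after 40 hr, 37 °C compound treatment of primary proximal tubule cells from rat kidney, 1000 cells/well; Hill-equation fits of qHTS concentration-response data gave AC50.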

[17] = Cell Viability - Mesenchymal (AID 546);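 further: cells exposed to compound for 40 hours before reading; 0% = DMSO only and -100% = 100 µM tamoxifen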
Procedure, shortened: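 Human kidney mesenchymal cells from normal renal glomeruli, 1000 cells/well, rested 5 hr at 37 °C, then treated 40 hr at 37 °C in complete medium. Cellular ATP read by CellTiter-Glo luminescence; AC50 from Hill-equation fits.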

[18] = NFAT Signaling Pathway (AID 444; active means well fitted curve in either direction with a large enough effect, not every such curve was filed as active;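 further: carbachol stimulus at about its EC50 of 1 µM final; on the % scale 0 is the no-effect control and ±100 the full control effect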); conditions: Jurkat NFAT-bla M1, carbachol, beta-lactamase ratio, 5 h; at 17.2 µM (top of the series)
Procedure, shortened: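 Jurkat cells with NFAT-driven β-lactamase reporter and co-expressed M1 receptor, stimulated with carbachol (final 1 uM, ~EC50), compound titration, 5 h at 37 °C. CCF4 loaded 1 h at RT; 460/530 nm ratio gave %activity and AC50.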

[19] = Stat Signaling Pathway (AID 446; active means well fitted curve in either direction with a large enough effect, not every such curve was filed as active;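 further: ME-180 cervical cancer cells given 40 pM IL-6 alongside compound; SIE-controlled beta-lactamase reporter measured as 460/530 nm FRET emission ratio; on the % scale 0 is the no-effect control and ±100 the full control effect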); conditions: ME-180 (cervical carcinoma) SIE beta-lactamase reporter, IL-6 stimulated, 5 h; at 17.2 µM (top of the series)
Procedure, shortened: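 IL-6/STAT signaling read in ME-180 cells via an SIE beta-lactamase reporter. Stimulus was 40 pM IL-6 (its AC50) for 5 hrs, so both activation and inhibition register.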

CN(C)CCCN1c2ccccc2CCc2ccccc21
inactive: Potency [1] | Potency [2]

CCCCOc1cc(C(=O)OCCN(CC)CC)ccc1N
inactive: activity change, negative = inhibition [3] -0.742% | Potency [4] > 20.6 µM | Potency [5] > 20.6 µM | Potency [2] | outcome [6]

COc1ccccc1O
inactive: Potency [7] > 92 µM | Potency [8] > 92 µM | Potency [9] > 92 µM | Potency [10] > 92 µM | Potency [2] | activity change, negative = cytotoxicity [11] 1.24% and 7.3% and 7.13% | Potency [12] | Potency [13] | Potency [14] | Potency [15] | Potency [16] | outcome [17]

O=C(CCCN1CCN(c2ccccn2)CC1)c1ccc(F)cc1
inactive: activity change, negative = inhibition [3] 7.66% | Potency [2] | outcome [6]

CN1[C@@H]2CC(OC(=O)[C@H](CO)c3ccccc3)C[C@H]1[C@@H]1O[C@@H]12 (some centres not stated)
active: activity change, negative = inhibition [18] -78.1%
inactive: activity change, negative = inhibition [3] -6.51% | activity, negative = inhibition [19] 3.51%

Cc1ncc([N+](=O)[O-])n1CC(O)CCl (configuration not stated)
inactive: activity change, negative = inhibition [3] 0.517% | activity change, negative = inhibition [18] -27.2% | activity, negative = inhibition [19] 0.729% | Potency [4] > 20.6 µM

O=c1cc(CO)occ1O
inactive: Potency [1] | Potency [4] > 46 µM | Potency [5] > 46 µM | Potency [2]

CCCc1c(OCCCCc2nn[nH]n2)ccc(C(C)=O)c1O
inactive: activity change, negative = inhibition [3] -20.5% | Potency [4] > 20.6 µM

CNCCC(Oc1ccc(C(F)(F)F)cc1)c1ccccc1 (configuration not stated)
inactive: activity change, negative = inhibition [3] 21.9% | activity, negative = inhibition [19] 4.05%

OCC(O)CN1CCN(c2ccccc2)CC1 (configuration not stated)
inactive: activity change, negative = inhibition [3] -1.76% | activity change, negative = inhibition [18] 8.65% | Potency [4] > 20.6 µM

Nc1ncnc2c1ncn2[C@@H]1O[C@H](CO)[C@@H](O)[C@H]1O
inactive: activity change, negative = inhibition [18] -4.17% | Potency [4] > 20.6 µM

CSc1ccc2c(c1)N(CCC1CCCCN1C)c1ccccc1S2 (configuration not stated)
active: activity change, negative = inhibition [18] -83%

CC(CN1c2ccccc2Sc2ccccc21)N(C)C (configuration not stated)
active: activity change, negative = inhibition [18] -73.5%

CN(C)CCCN1c2ccccc2Sc2ccc(Cl)cc21
inactive: Potency [4] > 20.6 µM | Potency [5] > 46 µM and > 20.6 µM | Potency [2] | outcome [6]
active: activity change, negative = inhibition [18] -73.6%

O=C1c2c(O)cccc2Cc2cccc(O)c21
inactive: Potency [7] > 92 µM | Potency [8] > 92 µM | Potency [9] > 92 µM | Potency [10] > 92 µM | Potency [2] | Potency [13] | Potency [14] | Potency [15] | Potency [16]

O=C(O)CN1C(=O)c2cccc3cccc(c23)C1=O
inactive: Potency [2]

CN(C)CCN(Cc1ccccc1)c1ccccn1
inactive: Potency [4] > 20.6 µM

Cn1cc[nH]c1=S
inactive: activity change, negative = inhibition [3] -7.08% | activity change, negative = inhibition [18] -4.58% | Potency [2] | outcome [6]

NCCNCCNCCNCCN
inactive: Potency [7] > 92 µM | Potency [8] > 92 µM | Potency [9] > 92 µM | Potency [10] > 92 µM | Potency [2] | activity change, negative = cytotoxicity [11] -2.82% | Potency [12] | Potency [13] | Potency [14] | Potency [15] | Potency [16] | outcome [17]

NCCNCCNCCN
inactive: Potency [7] > 92 µM | Potency [8] > 92 µM | Potency [9] > 92 µM | Potency [10] > 92 µM | Potency [2] | activity change, negative = cytotoxicity [11] -20% | Potency [12] | Potency [13] | Potency [14] | Potency [15] | Potency [16] | outcome [17]

C[C@]12CC[C@@H]3c4ccc(O)cc4CC[C@H]3[C@@H]1CCC2=O
inactive: activity change, negative = inhibition [3] -1.97% | activity change, negative = inhibition [18] -19.8% | activity, negative = inhibition [19] -23.3%

CC12CCC(CC1)C(C)(C)O2
inactive: Potency [7] > 92 µM | Potency [8] > 92 µM | Potency [9] > 92 µM | Potency [10] > 92 µM | Potency [2] | activity change, negative = cytotoxicity [11] -7.51% | Potency [12] | Potency [13] | Potency [14] | Potency [15] | Potency [16] | outcome [17]

Cc1cc2nc3c(=O)[nH]c(=O)nc-3n(C[C@H](O)[C@H](O)[C@H](O)CO)c2cc1C
inactive: Potency [7] > 92 µM | Potency [8] > 92 µM | Potency [9] > 92 µM | Potency [10] > 92 µM | Potency [2] | activity change, negative = cytotoxicity [11] 0.316% | Potency [12] | Potency [13] | Potency [14] | Potency [15] | Potency [16] | outcome [17]

NC(=O)c1ncn([C@@H]2O[C@H](CO)[C@@H](O)[C@H]2O)n1
inactive: Potency [7] > 92 µM | Potency [8] > 92 µM | Potency [10] > 92 µM | Potency [2] | Potency [13] | Potency [16] | outcome [17]
active: Potency [12] 25.1 µM | Potency [15] 31.6 µM

CC[C@H]1CN2CCc3cc(OC)c(OC)cc3[C@@H]2C[C@@H]1C[C@H]1NCCc2cc(OC)c(OC)cc21
active: activity change, negative = inhibition [3] -119% | activity change, negative = inhibition [18] -131%
inactive: Potency [4] > 20.6 µM
